ELG1 repair inh: qHTS screen for small molecules that inhibit ELG1-dependent DNA repair in human embryonic kidney (HEK293T) cells expressing luciferase-tagged ELG1. HEK293T ELG1-luciferase reporter, luminescence, 16 h; DNA damage induced by 5-fluorouridine. Potency, µM (highest dose often 46.1 µM), without a hit: at the top dose activity change, negative = inhibition, usual class: inhibitors. 330,000 compounds, 2.3% hits; also: potency is read from the fitted curve at half-maximal effect; nearly all actives have a fitted effect of over 55% in size
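Cells (2,000 per well) received 5-fluorouridine plus test compound or DMSO and were incubated 16 hr at 37 °C, 5% CO2. Luciferase activity was read by luminescence 30 min after ONE-Glo addition; signal suppression marked inhibition of damage-induced ELG1 function.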
DT40 TDP1 CPT: qHTS for Inhibitors of human tyrosyl-DNA phosphodiesterase 1 (TDP1): qHTS in cells in presence of CPT; chicken DT40 Tdp1-/-;hTDP1 cells + 20 nM CPT, ATP luminescence, 48 h; 420,000 compounds, 12% hits; Potency, µM (highest dose often 46.2 µM), for the others: at the highest dose activity change, negative = growth inhibition, actives largely listed as inhibitors; also: potency is read from the fitted curve at half-maximal effect; nearly all actives have a fitted effect of over 55% in size
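Chicken DT40 Tdp1-/- cells stably complemented with human TDP1 were seeded at 400 cells/well in medium containing 20 nM camptothecin, exposed to pin-transferred compounds, and grown at 37 °C for at least 48 hr. Viability was read as ATP luminescence.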
VP16 counter: VP16 counterscreen qHTS for inhibitors of ROR gamma transcriptional activity | Potency, µM (top dose mostly 53.6 µM), for inactives: top-dose activity, negative = inhibition, usual class: inhibitors | 310,000 compounds, 3.5% hits | AID 2546, 2010 | Drosophila S2 Gal4-VP16 UAS-luciferase, luminescence, 20 h;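 also: Gal4-VP16 expression switched on by copper sulfate through the metallothionein promoter; potency is read from the fitted curve at half-maximal effect; nearly all actives have a fitted effect of over 50% in size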
RORg inh: qHTS for inhibitors of ROR gamma transcriptional activity; Nuclear receptor ROR-gamma (Mus musculus), P51450; Drosophila S2 Gal4-RORgamma UAS-luciferase reporter, 20 h; Potency, µM (titrated, usually from 53.6 µM), for the others: top-dose activity change, negative = inhibition, most hits filed as inhibitors; 310,000 compounds, 5.4% hits; also: potency is read from the fitted curve at half-maximal effect; nearly all actives have a fitted effect of over 60% in size
Target sequence (P51450 whole entry, looked up, the tested form may be a part): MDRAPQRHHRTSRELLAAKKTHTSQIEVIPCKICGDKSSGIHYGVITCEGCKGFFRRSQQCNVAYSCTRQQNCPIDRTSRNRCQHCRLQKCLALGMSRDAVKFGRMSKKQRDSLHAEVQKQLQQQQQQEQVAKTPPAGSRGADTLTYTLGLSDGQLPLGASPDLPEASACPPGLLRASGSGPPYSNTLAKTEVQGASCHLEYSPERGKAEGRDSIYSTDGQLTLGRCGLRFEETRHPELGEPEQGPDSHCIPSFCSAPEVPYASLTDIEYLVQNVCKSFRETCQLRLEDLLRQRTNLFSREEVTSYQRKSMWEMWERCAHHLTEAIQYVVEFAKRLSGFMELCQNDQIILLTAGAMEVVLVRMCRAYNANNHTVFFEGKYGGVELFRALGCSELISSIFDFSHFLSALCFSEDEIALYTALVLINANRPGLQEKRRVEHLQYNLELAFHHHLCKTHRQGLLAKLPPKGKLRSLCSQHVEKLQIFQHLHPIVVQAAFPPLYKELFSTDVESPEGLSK
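In this cell-based reporter format, copper sulfate (700 uM final) drives Gal4–ROR gamma fusion expression from a metallothionein promoter in Drosophila Schneider cells; compounds preincubated 1 hr, reporter read after 20 hr at ambient temperature.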
IL1B secr inh: qHTS for Inhibitors of Inflammasome Signaling: IL-1-beta AlphaLISA Primary Screen; THP-1 LPS/ATP IL-1B secretion, AlphaLISA, 16 h; active compounds read low; activity change, % at 57.5 µM; 360,000 compounds, 4.7% hits; AID 743279, 2014; in the data active = activity change below about -50%; inconclusive = mostly about -30% to -49%
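THP-1 cells pretreated 1 hr with compounds (up to 57.5 uM final), then stimulated with LPS (250 ng/mL final) plus ATP (1.25 mM final); secreted IL-1B measured by AlphaLISA after 16 hr, decreased signal indicating inhibition.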
DT40 TDP1 no CPT: qHTS for Inhibitors of human tyrosyl-DNA phosphodiesterase 1 (TDP1): qHTS in cells in absence of CPT. DT40 Tdp1-/- hTDP1 cells, no CPT, ATP luminescence, 48 h. Potency, µM (titrated, usually from 46.2 µM), for the others: at the top dose activity change, negative = growth inhibition, usual class: inhibitors. 420,000 compounds, 15% hits; also: potency is read from the fitted curve at half-maximal effect; nearly all actives have a fitted effect of over 55% in size
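Camptothecin absent (DMSO only). Human TDP1-complemented DT40 knockout cells, 400 cells/well, 37 °C for minimum 48 hr; ATP measured via CellTiter-Glo, 30 min dark incubation, luminescence.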
* marks the source's active call; other numbers are inactive results; ? = inconclusive; . = no result shown; [ ] = another dose, or the depositor's remark. Most compounds without a hit are left out; they make up all but 21% or so of the library. Unless noted, calls follow the shape of the dose curve; as a rule, active = well fitted curve in the direction sought with a large enough effect; inconclusive = small, poorly fitted or top-dose-only effect, or another doubt; inactive = no such curve, though single readings can be large; an effect the other way counts as inactive or inconclusive. % is scaled to controls: 0 for no effect and ±100 for the full control effect.

SMILES	ELG1 repair inh	DT40 TDP1 CPT	VP16 counter	RORg inh	IL1B secr inh	DT40 TDP1 no CPT
COc1cc2c(cc1OC)/C(=C/C(=O)OCc1ccccc1)OC2	.	-26%	.	.	?	-22%
COCCN(C)Cc1nc(C(c2ccccc2)c2ccccc2)no1	19%	-21%	.	.	26	0%
Cc1c(CCC(=O)NCCc2ccc(Cl)cc2)c(=O)oc2c(C)c(O)ccc12	.	?	.	.	.	-20%
O=C(NCCCN1CCCCC1)c1[nH]c2ccccc2c1Sc1ccc(Cl)cc1	.	21µM*	.	.	.	21µM*
C=CC[C@@H](Cc1ccc(F)cc1)C(=O)OC[C@H]1CCCN1C(=O)[C@@H](CC=C)CC(=O)N[C@@H](CO)Cc1ccccc1	-24%	12µM*	.	.	-6	12µM*
CN(C)CCn1c(C(=O)O)cc2ccccc21	-2%	-4%	-7%	-14%	11	-3%
CCOC(=O)CC1C(=O)NCCN1C(=O)c1ccc(Cl)c(Cl)c1 (stereo not drawn)	6%	10%	5%	-18%	0	-1%
O=C1C2C3CC4C5C3C1C5C1(SCCS1)C42 (stereo not drawn)	.	-4%	.	.	15	-4%
COc1ccc(CN2CCCC(n3cc(C(=O)NC4CCCC4)nn3)C2)c2ccccc12 (stereo not drawn)	.	2%	.	.	.	-11%
COc1cc(Cl)c(C)cc1NC(=O)c1ccccc1NC(=O)CN1CCN(C(C)=O)CC1	.	-30%	.	.	-15	?
CCn1c(SCC(N)=O)nc2cc(S(=O)(=O)N3CCOCC3)ccc21	8%	-26%	-15%	1%	-6	-3%
Cc1ccc(OCCCCn2c(CCNC(=O)C3CCCCC3)nc3ccccc32)cc1	.	?	.	.	.	16µM*
CC(C)C(=O)N1CCN(c2ccccc2NC(=O)c2cccc3ccccc23)CC1	?	?	1%	51%	15	16µM*
CC1(C(=O)NS(=O)(=O)C2CC2)CCCN(C(=O)c2ccc(F)cc2Cl)C1 (stereo not drawn)	.	?	.	.	29	1.5µM*
CCOC(=O)Nc1sc(C)nc1-c1ccccc1	?	10%	1%	-1%	-6	-4%
CCc1ccc2[nH]c(=O)c(CN(Cc3ccccc3)Cc3nnnn3C(C)(C)C)cc2c1	.	14µM*	.	.	.	11µM*
CCCCCCN(C(=O)CCCN1C(=O)NC(c2ccc([N+](=O)[O-])cc2)C(C(=O)OCc2ccccc2)=C1C)C(C)C(=O)NCCCC (stereo not drawn)	?	12µM*	.	.	-63*	9.2µM*
COc1ccc(/C=C/c2nc(N)nc(-c3ccccc3O)n2)cc1	-9%	3%	-1%	36%	22	?
C[C@H]1CN([C@@H](C)CO)S(=O)(=O)c2ccc(C#Cc3ccccn3)cc2O[C@@H]1CN(C)C(=O)C1CC1	.	?	.	.	-3	16µM*
Cc1c(NC(=O)C(C)OC(=O)c2cc(-c3cccc4ccccc34)nc3ccccc23)c(=O)n(-c2ccccc2)n1C (stereo not drawn)	?	-17%	-12%	?	?	?
CCOc1ccccc1N1CC(c2nc3ccccc3n2CCCOc2ccccc2OC)CC1=O (stereo not drawn)	.	?	.	.	.	-26%
C=CCn1c(CCn2c3ccccc3c3ccccc32)n[nH]c1=S	3%	-17%	3.2µM*	4µM*	0	-25%
COc1ccccc1CNC(=O)CC(c1ccc(OC)c(OC)c1)N1Cc2ccccc2C1=O (stereo not drawn)	.	-10%	.	.	.	?
CC(=O)c1cccc(Nc2c3c(nc4ccccc24)CCC3)c1	14%	2.1µM*	1%	-24%	68	2.1µM*
COc1ccc([C@H]2CC(=O)C=C(c3cccc(Cl)c3)C2)cc1	?	?	.	.	-28	?
SMILES	ELG1 repair inh	DT40 TDP1 CPT	VP16 counter	RORg inh	IL1B secr inh	DT40 TDP1 no CPT
C=CCn1c(=N)n(CC(=O)c2ccc(Cl)cc2)c2ccccc21	-2%	9.2µM*	9%	?	-90*	?
COC(=O)c1sccc1S(=O)(=O)N(CC(=O)Nc1ccc(C)cc1)c1ccccc1	.	?	.	.	.	21µM*
COC(=O)c1ccc(NC(=O)CSc2nnc(C)n2-c2ccccc2)cc1	.	-6%	-5%	34%	14	7%
CC(C)(C)c1ccc(C(=O)N/C(=C/c2cccs2)C(=O)NCc2ccco2)cc1	-17%	?	-12%	-11%	-68*	?
CN(C)c1ccc(N=Nc2ccc(S(=O)(=O)O)cc2)cc1	.	-6%	.	.	.	1%
COc1ccc(NC(=O)c2sc3nc4n(c(=O)c3c2C)CCC4)cc1Cl	.	-18%	.	.	.	-20%
CCOC(=O)C1=NN(c2ccccc2)C2=NC(C)=C(C(=O)OC)C(c3cccs3)N12 (stereo not drawn)	.	-19%	.	.	10	-1%
COc1ccccc1NC(=O)C(C)OC(=O)c1cccc(-n2cnnn2)c1 (stereo not drawn)	1%	?	.	.	34	-30%
CC(C)(C)NC(=O)N1CCN(c2ncccc2C(F)(F)F)CC1	-1%	-6%	0%	10%	24	-18%
O=C(c1cnn2c(C(F)F)cc(-c3ccccc3)nc12)N1CCCCC1c1cccnc1 (stereo not drawn)	-29%	15µM*	-2%	31%	-8	?
COc1ccccc1N(CC1CO1)S(=O)(=O)c1ccc(C)cc1 (stereo not drawn)	0%	?	3%	-4%	-16	21µM*
CN(C)CCCNc1ncnc2oc(-c3ccccc3)c(-c3ccccc3)c12	?	?	-14%	-40%	-83*	?
CCOC(=O)Cn1nnnc1CN(CCc1ccccc1)Cc1cc2cc(CC)ccc2[nH]c1=O	?	18µM*	-2%	-10%	10	?
CCOC(=O)C(NC(=O)c1ccccc1)C(C)(C)SCc1ccccc1 (stereo not drawn)	.	?	.	.	4	?
C=C(C)C1COc2cc3oc(=O)ccc3cc2O1 (stereo not drawn)	.	-8%	-6%	17%	.	-12%

Screening data from PubChem.
